Measurements published in PubChem BioAssay (NCI).
This is part of a sample that, as a whole, favours compounds with a hit. Of some 83,000 tested, about 20% had one in any assay.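 Single-dose data. Exposure time 48 hours. Values below 10 considered active.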 Calls of active or inactive are those of the source.

Legend:
Test in all cases: NCI-60 one-dose screen, 48 h (100 = growth as untreated, 0 = no growth, -100 = all killed)
Conditions in all cases: 10 µM unless noted
[1] = system: SK-MEL-2 melanoma
[2] = system: EKVX NSCLC
[3] = system: SN12C renal
[4] = system: UO-31 renal
[5] = system: TK-10 renal
[6] = system: ACHN renal
[7] = system: CAKI-1 renal
[8] = system: A498 renal
[9] = system: CCRF-CEM leukemia
[10] = system: MOLT-4 leukemia
[11] = system: SR leukemia
[12] = system: RPMI-8226 leukemia
[13] = system: OVCAR-8 ovarian
[14] = system: OVCAR-5 ovarian
[15] = system: OVCAR-4 ovarian
[16] = system: SK-OV-3 ovarian
[17] = system: IGROV1 ovarian
[18] = system: OVCAR-3 ovarian
[19] = system: NCI/ADR-RES ovarian
[20] = system: HS 578T breast

Measured: growth

C=C1CC[C@@H]2[C@]3(C)COC(c4cn[nH]c4-c4ccccc4)O[C@@H]3CC[C@@]2(C)[C@@H]1C/C=C1/C(=O)OCC1O (stereo not given in full)
inactive: [1] 73.8% | [3] 21.9% | [6] 11% | [7] 11.4% | [8] 137% | [13] 33% | [14] 22.6% | [15] 11.5% | [16] 107% | [17] 30.6% | [18] 34.7% | [19] 37.8%
active: [2] -45.2% | [4] -0.824% | [5] -8.55% | [9] 2.72% | [10] 4.6% | [11] -18.9% | [12] -28.6%

N#Cc1c(-c2ccc(Br)cc2)nc2n[nH]c(-c3ccc(Br)cc3)c2c1-c1ccc(C(F)(F)F)cc1
active: [1] -37.7% | [2] 5.95% | [7] 2.69% | [10] 4.06% | [11] -11.6% | [12] 0.725% | [17] 6.15%
inactive: [3] 19.2% | [4] 11.9% | [5] 70% | [6] 13.1% | [8] 92.3% | [9] 13.9% | [13] 40.4% | [14] 47.7% | [15] 11.8% | [16] 21.8% | [18] 10.7% | [19] 23.7%

CNC(=O)c1cccc(NC(=O)c2ccc3c(c2)nnn3/C(C#N)=C/c2ccccn2)c1
active: [1] -60.7% | [2] -30.5% | [3] -15.8% | [4] -7.22% | [5] -25.4% | [6] -24.2% | [9] -24.5% | [10] -19.2% | [11] -5.41% | [12] -23.6% | [17] -2.48% | [18] -69.2%
inactive: [7] 25.7% | [8] 115% | [13] 10% | [14] 19.6% | [15] 40.6% | [16] 83.4% | [19] 84.3%

CSc1ccccc1NC(=O)c1ccc2nn(/C(C#N)=C/c3ccccn3)nc2c1
inactive: [8] 93.7% | [16] 42.9%
active: [1] -67% | [2] -98.5% | [3] -59.2% | [4] -100% | [5] -98.4% | [6] -99% | [7] -87.3% | [9] -34.7% | [10] -22.3% | [11] 1.1% | [12] -41.9% | [13] -3.76% | [14] -86.8% | [15] -55.6% | [17] -67.9% | [18] -87.8% | [19] 2.48%

CN(C)c1nc(NCCNS(=O)(=O)c2ccc(C3=Nc4c(N)nc(N)nc4NC(c4ccc(F)cc4)C3)cc2)nc(Nc2ccc(F)cc2)n1 (stereo not given)
inactive: [1] 58.7% | [2] 47.5% | [3] 42.7% | [4] 82.9% | [5] 65.9% | [6] 77.1% | [7] 64.4% | [8] 53.3% | [13] 43.5% | [14] 78.2% | [15] 40.8% | [16] 73.4% | [17] 38.6% | [18] 40.9% | [20] 51.8% | [19] 98%
active: [9] 8.67% | [10] 6.56% | [11] 0.331% | [12] -6.35%

COc1ccc(-c2cc(C(=O)NCc3ccccc3)nn2-c2ccc(S(C)(=O)=O)cc2)cc1OC
inactive: [1] 119% | [2] 97.5% | [3] 88.1% | [4] 77% | [5] 106% | [6] 104% | [7] 87.1% | [8] 99.9% | [9] 101% | [11] 82.3% | [12] 86.9% | [13] 100% | [14] 102% | [15] 94.3% | [16] 105% | [17] 122% | [18] 115% | [19] 107%
active: [10] -4.09%

N#Cc1c(-c2ccccc2Cl)cc(-c2c[nH]c3ccccc23)[nH]c1=O
inactive: [1] 49% | [2] 68.1% | [3] 61.5% | [4] 58.7% | [5] 102% | [6] 63.9% | [7] 55.5% | [8] 116% | [9] 32.2% | [10] 34.7% | [12] 70.7% | [13] 87.4% | [14] 82.1% | [15] 69.6% | [16] 87.8% | [17] 78.5% | [18] 93.8% | [19] 82.3%
active: [11] 9.99%

COc1ccccc1C(=O)NN1C(=O)/C(=C/C2=Cc3ccccc3OC2)SC1=S
inactive: [1] 109% | [2] 105% | [3] 104% | [4] 74% | [5] 124% | [6] 103% | [7] 45.5% | [8] 134% | [9] 93.7% | [10] 100% | [11] 92.1% | [12] 88.6% | [13] 99.9% | [14] 109% | [15] 102% | [16] 94.5% | [17] 107% | [18] 107% | [20] 111% | [19] 107%

CCCCCCCS(=O)(=O)N1CCCC(C(=O)Nc2nc3ccc(NC(=O)c4ccc(F)c(OC)c4F)cc3s2)C1 (stereo not given)
active: [13] 6.24%
inactive: [1] 58.9% | [2] 55.7% | [3] 51.3% | [4] 67.9% | [5] 85.9% | [6] 53% | [7] 59% | [8] 89.4% | [9] 50.2% | [10] 59.7% | [11] 60.6% | [12] 41.3% | [14] 65.1% | [15] 29.8% | [16] 57.4% | [17] 60.3% | [18] 40.2% | [20] 25.2% | [19] 46.8%

C=C1CC[C@@H]2[C@]3(C)COC(c4cn[nH]c4-c4ccc(C)cc4)O[C@@H]3CC[C@@]2(C)[C@@H]1C/C=C1/C(=O)OCC1O (stereo not given in full)
inactive: [1] 51.4% | [2] 12.9% | [5] 49% | [7] 50.3% | [8] 133% | [10] 13.9% | [14] 20.4% | [15] 31.9% | [16] 79.9% | [17] 24%
active: [3] 7.06% | [4] 4.54% | [6] -53.5% | [9] -17.8% | [11] -25% | [12] -25.2% | [13] -21.7% | [18] -23.1% | [19] -41.8%

CC(C)c1ccc2c(N)c(C(=O)Nc3cccc(C(F)(F)F)c3)sc2n1
inactive: [1] 89.5% | [2] 47.4% | [3] 76.2% | [4] 77.9% | [5] 97.3% | [6] 76% | [7] 74% | [8] 143% | [9] 38.9% | [10] 56.4% | [11] 40.4% | [12] 32.1% | [13] 90.7% | [14] 85% | [15] 78.1% | [16] 87.2% | [17] 108% | [18] 94.1% | [19] 71.7%

Cc1ccccc1[C@H]1C(C(=O)c2ccc(Cl)cc2)C2(N[C@@H]1c1ccccc1)C(=O)Nc1ccc(Br)cc12 (stereo not given in full)
inactive: [2] 26.4% | [4] 14.1% | [5] 41.6% | [7] 23% | [8] 44.3% | [15] 14.6% | [16] 33.4% | [17] 13.4% | [20] 10.7%
active: [1] -11.2% | [3] -82.1% | [6] 7.11% | [9] 5.11% | [10] -2.55% | [11] -21.5% | [12] -10.5% | [13] 2.36% | [14] 5.07% | [18] -30.7% | [19] -55.1%

CC1=C(C(=O)c2ccccc2)C(c2cccc(Cl)c2Cl)n2c(nc3ccccc32)N1 (stereo not given)
inactive: [1] 76% | [2] 46.3% | [3] 53.6% | [4] 67.7% | [5] 102% | [6] 71.9% | [7] 47% | [8] 116% | [9] 40.5% | [10] 45.6% | [11] 39.2% | [12] 86% | [13] 26.3% | [14] 60.3% | [15] 65.2% | [16] 33.7% | [17] 77.7% | [18] 35.5% | [19] 19.1%

Cc1c(C(=O)NNC(=O)c2ccc(Cl)cc2)nnn1-c1ccc(Br)cc1
inactive: [1] 107% | [2] 99.4% | [3] 102% | [4] 75.9% | [5] 95.4% | [6] 102% | [7] 87.9% | [8] 139% | [9] 90.3% | [10] 85.4% | [11] 84.3% | [12] 98.2% | [13] 103% | [14] 95.2% | [15] 96.5% | [16] 90.2% | [17] 105% | [18] 115% | [19] 97.5%

CC(C)(C)OC(=O)/C=C/c1cccc2c1C(=O)NC(C)(c1cc3cc(Cl)ccc3oc1=O)N2 (stereo not given)
inactive: [1] 43.6% | [2] 36.2% | [3] 50% | [4] 20.8% | [5] 66.2% | [6] 19.6% | [7] 42.4% | [8] 102% | [9] 24.2% | [13] 39.1% | [14] 67.1% | [15] 43.9% | [16] 47.6% | [17] 44.7% | [18] 43.8% | [20] 65.1% | [19] 25.4%
active: [10] -14.6% | [11] 8.86% | [12] 1.99%
